Results published in the supplement of paper PMC8387472.

Key:
Settings in all cases: mESC; 2uM; 72 h treatment, harvest day 5
Rifapentine = compound: CO[C@H]1/C=C/O[C@@]2(C)Oc3c(C)c(O)c4c(O)c(c(/C=N/N5CCN(C6CCCC6)CC5)c(O)c4c3C2=O)NC(=O)/C(C)=C\C=C\[C@H](C)[C@H](O)[C@@H](C)[C@@H](O)[C@@H](C)[C@H](OC(C)=O)[C@@H]1C [Rifapentine]; test: fraction of microhomology deletions among edited reads; higher = more MH deletions
[1] = compound: COc1ccccc1-c1cc(Nc2cccc(CS(N)(=O)=O)c2)ncn1; test: as above
[2] = compound: C[C@@H]1CN(CC(=O)Nc2ccc3c(c2)Cc2cccc(-c4cc(=O)cc(N5CCOCC5)o4)c2S3)C[C@H](C)O1; test: as above
[3] = compound: Cc1cc(C)nc(SCC(=O)Nc2ncc(Cc3cccc4ccccc34)s2)n1; test: as above
[4] = compound: Cc1cccc(CC(=O)N2CCc3c2ccc(-c2cn(C)c4ncnc(N)c24)c3F)n1; test: as above
[5] = compound: NC(=O)c1ccc2nc(-c3ccc(Oc4ccc(Cl)cc4)cc3)[nH]c2c1 [Chk 2 inhibitor II (BML-277)]; test: as above
Tucidinostat (Chidamide) = compound: Nc1cc(F)ccc1NC(=O)c1ccc(CNC(=O)/C=C/c2cccnc2)cc1 [Tucidinostat (Chidamide)]; test: as above
Pemetrexed = compound: Nc1nc2[nH]cc(CCc3ccc(C(=O)N[C@@H](CCC(=O)O)C(=O)O)cc3)c2c(=O)[nH]1 [Pemetrexed]; test: as above
[6] = compound: Nc1ncnc2c1c(-c1cnc3[nH]ccc3c1)nn2C1CCCC1; test: as above
[7] = compound: O=C(c1cccc(Cl)c1F)N1CCN(Cc2cccc(Nc3nccs3)n2)CC1; test: as above
Kenpaullone = compound: O=C1Cc2c([nH]c3ccc(Br)cc23)-c2ccccc2N1 [Kenpaullone]; test: as above
Genistein = compound: O=c1c(-c2ccc(O)cc2)coc2cc(O)cc(O)c12 [Genistein]; test: as above
[8] = compound: O=c1cc(N2CCOCC2)oc2c(-c3ccc4c(c3)OCCO4)csc12; test: as above
Mercaptopurine (6-MP) = compound: S=c1[nH]cnc2nc[nH]c12 [Mercaptopurine (6-MP)]; test: as above
[9] = compound: S=c1nc[nH]c2nc[nH]c12 [6-Mercaptopurine (6-MP) Monohydrate]; test: as above
[10] = compound: CC(=O)O/N=C1\C(=O)N(Cc2cc(Cl)ccc2Cl)c2ccc(Cl)cc21; test: fraction of 1-bp insertions among edited reads; higher = more 1-bp insertion outcomes
[11] = compound: CC(C)(C#N)c1ccc(N2C(=O)OCc3cnc4ccc(-c5cnc6ccccc6c5)cc4c32)cc1; test: as above
[12] = compound: CCCCOc1c(C(=O)c2c(F)cc(C)cc2F)c[nH]c2nncc1-2; test: as above
[13] = compound: CCN1CCN(CC(=O)Nc2ccc(-c3cccc4c(=O)cc(N5CCOCC5)oc34)c3sc4ccccc4c23)CC1; test: as above
[14] = compound: CCc1c2c(nc3ccc(OC(=O)N4CCC(N5CCCCC5)CC4)cc13)-c1cc3c(c(=O)n1C2)COC(=O)[C@]3(O)CC [Irinotecan HCl Trihydrate]; test: as above

| Target | fraction of microhomology deletions among edited reads (Rifapentine) | fraction of microhomology deletions among edited reads [1] | fraction of microhomology deletions among edited reads [2] | fraction of microhomology deletions among edited reads [3] | fraction of microhomology deletions among edited reads [4] | fraction of microhomology deletions among edited reads [5] | fraction of microhomology deletions among edited reads (Tucidinostat (Chidamide)) | fraction of microhomology deletions among edited reads (Pemetrexed) | fraction of microhomology deletions among edited reads [6] | fraction of microhomology deletions among edited reads [7] | fraction of microhomology deletions among edited reads (Kenpaullone) | fraction of microhomology deletions among edited reads (Genistein) | fraction of microhomology deletions among edited reads [8] | fraction of microhomology deletions among edited reads (Mercaptopurine (6-MP)) | fraction of microhomology deletions among edited reads [9] | fraction of 1-bp insertions among edited reads [10] | fraction of 1-bp insertions among edited reads [11] | fraction of 1-bp insertions among edited reads [12] | fraction of 1-bp insertions among edited reads [13] | fraction of 1-bp insertions among edited reads [14] |
| --- | --- | --- | --- | --- | --- | --- | --- | --- | --- | --- | --- | --- | --- | --- | --- | --- | --- | --- | --- | --- |
| 45.0 (DMSO control at this site: 1-bp insertion 0.017, MH deletion 0.666, edited 0.101) TTACACAGCATGAACTGCTAGGTGATGATGTCAGATTCGGTTTTACTAACTTCTCCAAAAA | 0.624 | 0.614 | 0.515 | 0.608 | 0.655 | 0.617 | 0.624 | 0.574 | 0.54 | 0.598 | 0.561 | 0.601 | 0.67 | 0.614 | 0.557 | 0.0284 | 0.0222 | 0.0249 | 0.016 | 0.0413 |
| 40.0 (DMSO control at this site: 1-bp insertion 0.072, MH deletion 0.192, edited 0.189) GCGAATCAACTGTTCAACAACAGCAGCAGCCACCTGGAGGACTACAGTGGCCTGTCCGTGT | 0.211 | 0.146 | 0.0486 | 0.173 | 0.156 | 0.181 | 0.145 | 0.169 | 0.139 | 0.137 | 0.124 | 0.192 | 0.211 | 0.145 | 0.137 | 0.0727 | 0.0752 | 0.072 | 0.0486 | 0.0746 |
| 33.0 (DMSO control at this site: 1-bp insertion 0.008, MH deletion 0.771, edited 0.112) CATTAAGAGCAGCTGCCGGCCCCCAAGTGGACAGAGCTGGCCCTGCTGATTCAACAGTGCA | 0.724 | 0.681 | 0.583 | 0.722 | 0.732 | 0.712 | 0.706 | 0.682 | 0.708 | 0.688 | 0.726 | 0.732 | 0.737 | 0.699 | 0.692 | 0.0218 | 0.021 | 0.0356 | 0.018 | 0.0322 |
| 26.0 (DMSO control at this site: 1-bp insertion 0.518, MH deletion 0.262, edited 0.026) AGGGCGCGCCCCACGCACTCTGCGGCAAGTCCCTCTGCGGCAAGTCCTCGGCCCGGAAGAC | 0.272 | 0.295 | 0.115 | 0.281 | 0.301 | 0.302 | 0.278 | 0.44 | 0.201 | 0.275 | 0.244 | 0.296 | 0.338 | 0.311 | 0.297 | 0.507 | 0.45 | 0.513 | 0.131 | 0.466 |
| 34.0 (DMSO control at this site: 1-bp insertion 0.184, MH deletion 0.385, edited 0.103) ATTATAGGACCCTGAGGGAGCAGAGATGTGGGAATGGGGGCCGAGCCAATTGTGATGTAAG | 0.567 | 0.502 | 0.342 | 0.517 | 0.483 | 0.486 | 0.409 | 0.413 | 0.39 | 0.39 | 0.473 | 0.534 | 0.476 | 0.424 | – | 0.157 | 0.154 | 0.172 | 0.0647 | 0.184 |
| 7.0 (DMSO control at this site: 1-bp insertion 0.128, MH deletion 0.374, edited 0.098) TACTCAACCGAGACCTACGCGAACCGAAATCGTATGCCGGTGCGCAAGCAGGGCTGGCGTC | 0.414 | 0.393 | 0.324 | 0.45 | 0.441 | 0.38 | 0.427 | 0.536 | 0.425 | 0.394 | 0.436 | 0.476 | 0.43 | 0.401 | 0.367 | 0.105 | 0.131 | 0.164 | 0.113 | 0.105 |
| 47.0 (DMSO control at this site: 1-bp insertion 0.095, MH deletion 0.585, edited 0.118) GAGTGGTCCCGAGCCAGGAACTGTGTGTGTTGCAGGGGGGCAGTAACTCCCCAACTCCCTC | 0.57 | 0.469 | 0.319 | 0.528 | 0.477 | 0.494 | 0.442 | 0.503 | 0.389 | 0.453 | 0.486 | 0.508 | 0.554 | 0.46 | 0.401 | 0.0999 | 0.09 | 0.121 | 0.0733 | 0.118 |
| 32.0 (DMSO control at this site: 1-bp insertion 0.03, MH deletion 0.85, edited 0.898) AGAAGTCCAGGATCAGGGGGACTGGGGTCGGGAGGGTGGGGCAGGAAGGAAGCCAGAATCA | 0.91 | 0.93 | 0.896 | 0.908 | 0.897 | 0.918 | 0.904 | 0.928 | 0.886 | 0.926 | 0.904 | 0.88 | 0.92 | 0.903 | 0.897 | 0.00904 | 0.0156 | 0.0115 | 0.00897 | 0.00964 |
| 20.0 (DMSO control at this site: 1-bp insertion 0.349, MH deletion 0.138, edited 0.084) TACAGGTGTAGACTGGTTACGTGGCTGCGGAATTGACTGGTTACGTGGCTGCGGAATTTTG | 0.246 | 0.159 | 0.0478 | 0.203 | 0.191 | 0.203 | 0.215 | 0.263 | 0.133 | 0.125 | 0.181 | 0.197 | 0.176 | 0.2 | 0.243 | 0.29 | 0.248 | 0.373 | 0.0738 | 0.285 |
